Results filed as inconclusive are left out. Values without a mark were called inactive. Calls follow the shape of the dose curve; as a rule, active = well fitted inhibition curve with a large enough effect in the signal ratio in the repeat runs (not every such curve was filed as active); inconclusive = weak or mixed curves, or effect the other way; inactive = no such curve, though single readings can be large or run the other way; the % refers to the signal ratio.
target: Estrogen receptor beta (Homo sapiens) (UniProt Q92731); assay: qHTS assay to identify small molecule antagonists of the estrogen receptor beta (ER-beta) signaling pathway (AID 1259378); settings: ER-beta-UAS-bla HEK293T, beta-lactamase FRET ratio, 16 h; series mostly up to 92.4 µM; activity, negative = inhibition: at the top concentration
Sequence (Q92731 whole entry, looked up): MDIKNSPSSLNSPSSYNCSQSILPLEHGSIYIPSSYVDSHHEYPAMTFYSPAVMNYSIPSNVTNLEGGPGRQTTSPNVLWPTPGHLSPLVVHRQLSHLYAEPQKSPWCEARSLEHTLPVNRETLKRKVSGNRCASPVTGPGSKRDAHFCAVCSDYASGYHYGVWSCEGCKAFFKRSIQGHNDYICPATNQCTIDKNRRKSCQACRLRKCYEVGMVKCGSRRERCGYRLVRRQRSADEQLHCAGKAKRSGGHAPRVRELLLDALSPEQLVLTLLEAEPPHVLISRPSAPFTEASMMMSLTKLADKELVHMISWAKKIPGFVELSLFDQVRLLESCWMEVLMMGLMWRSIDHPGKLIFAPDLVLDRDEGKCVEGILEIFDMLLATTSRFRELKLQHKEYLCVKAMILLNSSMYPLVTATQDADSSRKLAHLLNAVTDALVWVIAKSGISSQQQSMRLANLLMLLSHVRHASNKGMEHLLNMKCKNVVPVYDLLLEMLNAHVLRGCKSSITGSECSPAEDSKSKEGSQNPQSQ
Excerpt: National Center for Advancing Translational Sciences [NCATS]
NIH Chemical Genomics Center [NCGC]
U.S. Environmental Protection Agency [EPA]
National Institutes of Environmental Health Sciences [NIEHS]
National Toxicology Program [NTP]
U.S. Food and Drug Administration [FDA]
Estrogen receptor (ER), a nuclear hormone receptor, plays an important role in development, metabolic homeostasis and reproduction. Two subtypes of ER, ER-alpha and ER-beta, have similar expression patterns with some uniqueness in both types. Endocrine disrupting chemicals (EDCs) and their interactions with steroid hormone receptors like ER causes disruption of normal endocrine function. To identify the compounds that inhibit ER signaling, an ER-beta-UAS-bla GripTite cell line (Life Technologies, Madison, WI, USA) containing a beta-lactamase reporter gene under the control of an UAS response element was used to screen Tox21 10K compound library.
Tox21 Assay Protocol Summary:
ER-beta-UAS-bla HEK293T cells were dispensed at 2,000 cells/4 uL of assay medium containing 2% charcoal stripped FBS per well into black wall/clear-bottom 1536-well plates using a Multidrop Combi (ThermoFisher Scientific, Waltham, MA) dispenser. After the assay plates were incubated at a 37C and 5% CO2 for 6 hr, 23 nL of compounds dissolved in DMSO, positive controls or DMSO only was transferred to the assay plate by a Pintool station (Kalypsys, San Diego, CA), followed by addition of 1 uL (1nM as final concentration) of 17-beta-estradiol (E2) in assay medium using a BioRAPTR FRD (Flying Reagent Dispenser, Aurora Discovery, San Diego, CA). The plates were incubated at 37C and 5% CO2 for 16 hr. Then 1 uL of LiveBLAzerTM B/G FRET substrate was added using a Flying Reagent Dispenser, the plates were incubated at room temperature for 2 hours, and fluorescence intensity was measured by an Envision plate reader (PerkinElmer, Shelton, CT).
% is scaled to controls: 0 for no effect and ±100 for the full control effect.

| SMILES | activity, negative = inhibition |
| --- | --- |
| CCCCCCC1CCC(=O)O1 (stereo not given) | 4.56% |
| CCCCOCCOC(=O)COc1cc(Cl)c(Cl)cc1Cl | 1.3% |
| CCCCCCCC1CCCC1=O (stereo not given) | -1.1% |
| O=C(O)CNC(=O)c1ccccc1 | 3.99% [at 42.5 µM] |
| COc1cc(C(=O)OC(COCCC(C)C)CN2CCOCC2)cc(OC)c1OC (stereo not given) | 7.29% [at 42.5 µM] |
| Cc1nc(C2CCCCC2)c(-c2ccc(S(N)(=O)=O)c(F)c2)o1 | -23.9% [at 42.5 µM] |
| CC1=C(C/C=C(\C)CCC[C@H](C)CCC[C@H](C)CCCC(C)C)C(=O)c2ccccc2C1=O | -6.46% [at 42.5 µM] |
| CCOC(=O)CCC(=O)OCC | 2.95% |
| CC(C#N)(CCC(=O)O)N=NC(C)(C#N)CCC(=O)O (stereo not given) | 13.6% |
| CCOC(=O)C(=O)CCCCCCl | -0.849% [at 42.5 µM] |
| CNCCO | 8.43% |
| CC(C)C(=O)OC(=O)C(C)C | -1.07% |
| NC(=O)N1c2ccccc2CC(=O)c2ccccc21 | 7.9% [at 42.5 µM] |
| CC(C)C1CCC(O)CC1 (stereo not given) | 11.3% |
| [K+] | -6.57% |
| CC1=NN(c2cc(S(=O)(=O)O)ccc2Cl)C(=O)C1N=Nc1ccccc1 (stereo not given) | 8.97% |
| C=COC(=O)C(C)(CC)CCC(C)C (stereo not given) | 14.1% |
| Cc1ccc(-c2ncc(Cl)cc2-c2ccc(S(C)(=O)=O)cc2)cn1 | -10.2% [at 42.5 µM] |
| CCOC(=O)COc1cc(-n2ncc(C(F)(F)F)c(C)c2=O)c(F)cc1Cl | 3.39% |
| C=C(C)C(=O)OCC(O)CO (stereo not given) | 6.16% [at 42.5 µM] |

| SMILES | activity, negative = inhibition |
| --- | --- |
| OCCc1ccccn1 | 13.4% |
| COCCOC[C@H](CC1(C(=O)NC2CCC(C(=O)O)CC2)CCCC1)C(=O)Oc1ccc2c(c1)CCC2 (stereo not given in full) | -1.59% |
| CN1CC(=O)N/C1=N/C(=O)Nc1cccc(Cl)c1 | -1.83% [at 42.5 µM] |
| C=CCCCCCCCCC(=O)OCC | -0.257% |
| CC(N)C12CC3CC(CC(C3)C1)C2 (stereo not given) | 4.95% [at 42.5 µM] |
| CC(=O)O[C@@]12CO[C@@H]1C[C@H](O)[C@@]1(C)C(=O)[C@H](O)C3=C(C)[C@@H](OC(=O)[C@H](O)[C@@H](NC(=O)OC(C)(C)C)c4ccccc4)C[C@@](O)([C@@H](OC(=O)c4ccccc4)[C@H]21)C3(C)C | 5.76% [at 42.5 µM] |
| CCOC(=O)COC(=O)c1ccccc1C(=O)OCC | 11.7% |
| Cc1ccc(C(=O)c2ccccc2)cc1 | 13.9% |
| C1CCC2=NCCCN2CC1 | 11.4% |
| Cc1onc(-c2c(Cl)cccc2Cl)c1C(=O)Cl | 8.02% [at 42.5 µM] |
| O=C(O)Cc1csc(-c2ccc(Cl)cc2)n1 | 10.7% [at 42.5 µM] |
| CCOCC(C)O (stereo not given) | 3.3% |
| O=C1NC(=O)C2CC=CCC12 (stereo not given) | 4.05% |
| CCCCCCC#CC(=O)OC | -3.74% |
| CC1=CC(=O)[C@H]2C[C@@H]1C2(C)C | 8.06% |
| CCCCN(CCC(=O)OCC)C(C)=O | 10.1% |
| CCCCOCCOC(=O)CCCCCCCCC(=O)OCCOCCCC | 2.63% |
| CCC(C)(CN(C)C)OC(=O)c1ccccc1 (stereo not given) | 11.7% [at 42.5 µM] |
| CCCc1ncc(C[n+]2ccccc2C)c(N)n1 | 4.79% [at 42.5 µM] |
| CCOc1ccccc1OCC | 5.59% |

Source: PubChem BioAssay (Tox21)
